From paper PMC12820563, “FoxP3 forms a head-to-head dimer in vivo and stabilizes its multimerization on adjacent microsatellites” come the findings set out here.

Over roughly 16,000 sequences, “rpm ratio (pull-down/input)” has its median near 0.94; the highest 2% begin near 1.7. The list comes from a sample in which the highest values are over-represented; it also holds similar and randomly drawn sequences.

The assay has as its target T1, MBP-FoxP1dN (Mus musculus, UniProt P58462 326-579).
T1 sequence: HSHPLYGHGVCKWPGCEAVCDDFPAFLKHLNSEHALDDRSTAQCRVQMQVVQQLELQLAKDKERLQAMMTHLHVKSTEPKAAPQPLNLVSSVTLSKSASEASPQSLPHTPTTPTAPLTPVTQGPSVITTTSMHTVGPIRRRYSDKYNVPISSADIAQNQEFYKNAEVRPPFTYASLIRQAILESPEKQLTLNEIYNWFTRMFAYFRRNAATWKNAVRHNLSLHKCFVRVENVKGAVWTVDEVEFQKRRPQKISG
In words: PD-seq (MBP pull-down with sequencing); 20 mM Tris-HCl pH 7.5, 100 mM NaCl, 1.5 mM MgCl2, 0.4 uM protein, 0.1 uM dsDNA library, 30 min, room temperature, amylose pull-down; high values mean tight binding. As to conditions: protein: recombinant; tags: His6-MBP; chain copies: 2; dsDNA, one strand shown. In outline: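 In Tris pH 7.5 buffer with NaCl and MgCl2, 0.4 µM His6-MBP-tagged mouse FoxP3 or FoxP1 fragment lacking the N-terminus, from E. coli, met 0.1 µM Klenow-filled double-stranded degenerate DNA library for 30 min at room temperature. Three washes on amylose resin followed capture of the complexes, then proteinase K release of DNA, PCR barcoding and Illumina sequencing. Binding is taken as pooled-replicate reads-per-million enrichment of pull-down relative to input.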
For “GATGATTGTTCTCCCAGCTGATGAATTTTATACGTCGAGTAAACAAATTTTCCTAATCTTTCTGTTCAAGCGCCATCTAC”, the binding signal is 0.957 RPM ratio (pull-down/input).
As for “GATGATTGTTCTCCCAGCTGATGAATTACAATGTTCGAGTAAACAAATTTTCCTAATCTTTCTGTTCAAGCGCCATCTAC”, the binding signal was 1.4 RPM ratio (pull-down/input).
On to “GATGATTGTTCTCCCAGCTGATGAATTGCACTCCTCGAGTAAACAAATTTTCCTAATCTTTCTGTTCAAGCGCCATCTAC”, for which the binding signal is 1.15 RPM ratio (pull-down/input).
As for “GATGATTGTTCTCCCAGCTGATGAATTTGTAATTTCGAGTAAACAAATTTTCCTAATCTTTCTGTTCAAGCGCCATCTAC”, the binding signal was 1.31 RPM ratio (pull-down/input).
Take “GATGATTGTTCTCCCAGCTGATGAATTCCTATCTTCGAGTAAACAAATTTTCCTAATCTTTCTGTTCAAGCGCCATCTAC”: the binding signal is 0.802 RPM ratio (pull-down/input).
For “GATGATTGTTCTCCCAGCTGATGAATTTATTACTTCGAGTAAACAAATTTTCCTAATCTTTCTGTTCAAGCGCCATCTAC” the value was 1.29 RPM ratio (pull-down/input).
For “GATGATTGTTCTCCCAGCTGATGAATTATTGTCGTCGAGTAAACAAATTTTCCTAATCTTTCTGTTCAAGCGCCATCTAC” the value was 1.56 RPM ratio (pull-down/input).
With “GATGATTGTTCTCCCAGCTGATGAATTTGATTGATCGAGTAAACAAATTTTCCTAATCTTTCTGTTCAAGCGCCATCTAC”, the binding signal was 1.1 RPM ratio (pull-down/input).
“GATGATTGTTCTCCCAGCTGATGAATTCAGAAACTCGAGTAAACAAATTTTCCTAATCTTTCTGTTCAAGCGCCATCTAC”: the binding signal is 0.844 RPM ratio (pull-down/input).
“GATGATTGTTCTCCCAGCTGATGAATTTAATGTTTCGAGTAAACAAATTTTCCTAATCTTTCTGTTCAAGCGCCATCTAC”: the binding signal was 1.15 RPM ratio (pull-down/input).
Turning to “GATGATTGTTCTCCCAGCTGATGAATTTGGGCCATCGAGTAAACAAATTTTCCTAATCTTTCTGTTCAAGCGCCATCTAC”, the binding signal is 0.878 RPM ratio (pull-down/input).
For the sequence “GATGATTGTTCTCCCAGCTGATGAATTTTGTTTTTCGAGTAAACAAATTTTCCTAATCTTTCTGTTCAAGCGCCATCTAC”, the binding signal is 2.75 RPM ratio (pull-down/input).
For “GATGATTGTTCTCCCAGCTGATGAATTAACAAGGTCGAGTAAACAAATTTTCCTAATCTTTCTGTTCAAGCGCCATCTAC” the value was 1 RPM ratio (pull-down/input); for “GATGATTGTTCTCCCAGCTGATGAATTTTTAATCTCGAGTAAACAAATTTTCCTAATCTTTCTGTTCAAGCGCCATCTAC”, 0.864 RPM ratio (pull-down/input); for “GATGATTGTTCTCCCAGCTGATGAATTAGGTGATTCGAGTAAACAAATTTTCCTAATCTTTCTGTTCAAGCGCCATCTAC”, 1.06 RPM ratio (pull-down/input).
For “GATGATTGTTCTCCCAGCTGATGAATTTTGTTGATCGAGTAAACAAATTTTCCTAATCTTTCTGTTCAAGCGCCATCTAC” the value was 2.8 RPM ratio (pull-down/input); for “GATGATTGTTCTCCCAGCTGATGAATTTTTGTTGTCGAGTAAACAAATTTTCCTAATCTTTCTGTTCAAGCGCCATCTAC”, 2.85 RPM ratio (pull-down/input); for “GATGATTGTTCTCCCAGCTGATGAATTGTTATAATCGAGTAAACAAATTTTCCTAATCTTTCTGTTCAAGCGCCATCTAC”, 1.59 RPM ratio (pull-down/input).
In the case of “GATGATTGTTCTCCCAGCTGATGAATTCGTTTATTCGAGTAAACAAATTTTCCTAATCTTTCTGTTCAAGCGCCATCTAC”, the binding signal is 1.25 RPM ratio (pull-down/input).
In the case of “GATGATTGTTCTCCCAGCTGATGAATTTATTGAATCGAGTAAACAAATTTTCCTAATCTTTCTGTTCAAGCGCCATCTAC”, the binding signal was 1.28 RPM ratio (pull-down/input).
For the sequence “GATGATTGTTCTCCCAGCTGATGAATTTCTATAATCGAGTAAACAAATTTTCCTAATCTTTCTGTTCAAGCGCCATCTAC”, the binding signal is 1.1 RPM ratio (pull-down/input).
For “GATGATTGTTCTCCCAGCTGATGAATTGTGTACTTCGAGTAAACAAATTTTCCTAATCTTTCTGTTCAAGCGCCATCTAC”, the binding signal was 1.84 RPM ratio (pull-down/input).
For the sequence “GATGATTGTTCTCCCAGCTGATGAATTAAATAAATCGAGTAAACAAATTTTCCTAATCTTTCTGTTCAAGCGCCATCTAC”, the binding signal is 1.49 RPM ratio (pull-down/input).
Take “GATGATTGTTCTCCCAGCTGATGAATTTTTCGCGTCGAGTAAACAAATTTTCCTAATCTTTCTGTTCAAGCGCCATCTAC”: the binding signal is 1.01 RPM ratio (pull-down/input).
As to “GATGATTGTTCTCCCAGCTGATGAATTCCTCAAGTCGAGTAAACAAATTTTCCTAATCTTTCTGTTCAAGCGCCATCTAC”, the binding signal is 0.819 RPM ratio (pull-down/input).
For “GATGATTGTTCTCCCAGCTGATGAATTGTCCACATCGAGTAAACAAATTTTCCTAATCTTTCTGTTCAAGCGCCATCTAC”, the binding signal is 1.33 RPM ratio (pull-down/input).
Regarding “GATGATTGTTCTCCCAGCTGATGAATTACGGCCTTCGAGTAAACAAATTTTCCTAATCTTTCTGTTCAAGCGCCATCTAC”, the binding signal was 0.977 RPM ratio (pull-down/input).
As to “GATGATTGTTCTCCCAGCTGATGAATTTTTTACTTCGAGTAAACAAATTTTCCTAATCTTTCTGTTCAAGCGCCATCTAC”, the binding signal is 1.05 RPM ratio (pull-down/input).
In the case of “GATGATTGTTCTCCCAGCTGATGAATTCATATTGTCGAGTAAACAAATTTTCCTAATCTTTCTGTTCAAGCGCCATCTAC”, the binding signal was 1.9 RPM ratio (pull-down/input).
Consider “GATGATTGTTCTCCCAGCTGATGAATTCCTGTTGTCGAGTAAACAAATTTTCCTAATCTTTCTGTTCAAGCGCCATCTAC”, for which the binding signal is 2.34 RPM ratio (pull-down/input).
Take “GATGATTGTTCTCCCAGCTGATGAATTCCTTTAGTCGAGTAAACAAATTTTCCTAATCTTTCTGTTCAAGCGCCATCTAC”: the binding signal is 0.819 RPM ratio (pull-down/input).
To “GATGATTGTTCTCCCAGCTGATGAATTATACCCGTCGAGTAAACAAATTTTCCTAATCTTTCTGTTCAAGCGCCATCTAC” belongs 0.898 RPM ratio (pull-down/input).
